The full ranking holds about 5,400 compounds; the median of “IFI” is about 2, and the highest 2% start at about 22. This excerpt belongs to a sample that is enriched for the highest values.

The nature of the experiment: NOVARTIS: Inhibition Frequency Index (IFI) - the number of HTS assays where a compound showed > 50% inhibition/induction, expressed as a percentage of the number of assays in which the compound was tested. It is filed as functional.
`CCOc1ccc(C(=O)C(CCC(C[N+]2(C)CCCCCC2)C(=O)c2ccc(OCC)cc2)C[N+]2(C)CCCCCC2)cc1` (stereo not given) registered an IFI of 0%. `O=C1c2ccccc2C(=O)c2c1ccc1nonc21` returned an IFI of 30.8%. `Nc1ccc(-c2nc3cc(Oc4ccc(Oc5ccc6[nH]c(-c7ccc(N)cc7)nc6c5)cc4)ccc3[nH]2)cc1` returned an IFI of 5.8%.

For `CCOc1ccccc1-n1c(SCC(=O)c2ccc(Cl)cc2)nc2[nH]ncc2c1=O`, the IFI worked out at 1.16%. For the compound `CC[n+]1c(C=C2C=CN(c3ccc(Cl)cc3)C=C2)ccc2ccccc21`, the IFI is 15.4%. In the case of `O=C1C(=Nc2cccc(C(F)(F)F)c2)c2ccccc2N1CN1CCc2ccccc2C1` it was 0%; in that of `Cc1ccnc(Nc2nc(-c3ccccn3)cs2)c1`, 24.6%; in that of `CCn1c2ccccc2[n+]2c(C)cc(C)nc12`, 7.14%. In the case of `CCOC(=O)c1cc(S(=O)(=O)NCc2ccc(F)cc2)n[nH]1`, the IFI stood at 0%. In the case of `COc1cc(NC(C)CCCN(Cc2ccc(Cl)cc2)C(=O)Nc2cccc(C(F)(F)F)c2)c2ncccc2c1` (stereo not given) it was 2.7%. As to `CC(/C=C/C(=O)NO)=C\[C@@H](C)C(=O)c1ccc(N(C)C)cc1`, the IFI amounted to 22.6%. Turning to `CN(C)c1ccc(/C=C/C(=O)NC(=O)c2ccccc2O)cc1`, the IFI was found to be 10.6%. The compound `Cc1ccccc1C=NNc1nc2ccccc2[nH]1` gave an IFI of 0%.

`Cc1ccc(NC(=O)C2CSC(c3cccc(F)c3)N2C(=O)c2ccc(C(C)(C)C)cc2)cc1C` (stereo not given) yielded an IFI of 4.25%.

For the compound `CC12C(=O)N(c3cccc(C(=O)O)c3)C(=O)C1C1c3ccccc3C2c2ccccc21` (stereo not given), the IFI was determined as 0%. In the case of `CCN1C(=Cc2ccc3ccccc3[n+]2CC)C=Cc2sc3ccccc3c21` it was 31.4%. In the case of `O=C(Cc1ccccc1)Nc1ccc(C(=O)Nc2ccc(-c3nc4ccc(NC(=O)c5ccc(NC(=O)Cc6ccccc6)cc5)c(Cl)c4[nH]3)cc2)cc1` it was 7.58%.

The compound `CN(C)CCNc1ncc(C(=O)NCc2ccccc2)c(NCCc2ccccc2)n1` gave an IFI of 1.92%. In the case of `O=C1C(N2CCCCC2)=C(N2CCCCC2)C(=O)c2ccccc21` it was 0%; in that of `COc1ccc(-c2nc3cc(Cc4ccc5[nH]c(-c6ccc(OC)cc6)nc5c4)ccc3[nH]2)cc1`, 25.7%; in that of `CN(C)c1oc(-c2ccc(Cl)cc2Cl)nc1[P+](c1ccccc1)(c1ccccc1)c1ccccc1`, 20.4%. For `Brc1ccc(C=NNc2nc3ccccc3[nH]2)cc1`, the IFI came to 9.02%.

In the case of `CCC(c1nc2ccccc2c(=O)n1CCOC)N1CCNCC1` (stereo not given), the IFI worked out at 3.31%. In the case of `CCOC(=O)c1sc2nc(N)c(C#N)c(-c3cccs3)c2c1N` it was 1.35%; in that of `c1ccc(Nc2nc(-c3ccccn3)cs2)nc1`, 18.1%.

The record behind these values is ChEMBL document CHEMBL1156829.
